# Bioassay records from PubChem.
# The list is not random: actives were taken first. Their share in the collection is about 2.3%.
# M1 PAM parental: nonselective calcium activators in parental CHO-K1 cells, primary screen, counter-screen for M1 PAM project, cell-based, Fluo-8 calcium fluorescence, full deck, 1536-well | ATP EC20; 0% at ATP EC20, 100% at ATP max | activation, % at 3 µM | 0.02% of 360,000 active | AID 602247, 2012;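 active = activation above the run cutoff, the mean activation of all test compounds plus 3 SD, cut at about 40% in these data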;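 note: peak over basal fluorescence ratio in a 140 s read after ATP addition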
# CHO-K1 Ca antag: counter-screen for M1 antagonists: effect in parental CHO-K1 cells | inhibition, % at 3 µM | AID 602250 | 0.6% of 360,000 active | ATP-induced calcium, Fluo-8 fluorescence;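 active = inhibition above a per-plate cutoff, the plate's mean sample inhibition plus 3 SD, cut at about 24% in these data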;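 note: 0% = DMSO plus EC80 ATP and 100% = DMSO alone without ATP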
# M1 PAM: human M1 muscarinic receptor positive allosteric modulators, primary screen, CHO-K1 cells, Fluo-8 calcium fluorescence, 1536-well. CHO-K1 hM1, ACh EC20; 0% = ACh EC20, 100% = maximal ACh. 0.088% of 360,000 active. Muscarinic acetylcholine receptor M1 (Homo sapiens), P11229. activation, % at 3 µM; in the data active = activation above about 19%, passing the limit was not always enough
# Target sequence (P11229 whole entry, looked up): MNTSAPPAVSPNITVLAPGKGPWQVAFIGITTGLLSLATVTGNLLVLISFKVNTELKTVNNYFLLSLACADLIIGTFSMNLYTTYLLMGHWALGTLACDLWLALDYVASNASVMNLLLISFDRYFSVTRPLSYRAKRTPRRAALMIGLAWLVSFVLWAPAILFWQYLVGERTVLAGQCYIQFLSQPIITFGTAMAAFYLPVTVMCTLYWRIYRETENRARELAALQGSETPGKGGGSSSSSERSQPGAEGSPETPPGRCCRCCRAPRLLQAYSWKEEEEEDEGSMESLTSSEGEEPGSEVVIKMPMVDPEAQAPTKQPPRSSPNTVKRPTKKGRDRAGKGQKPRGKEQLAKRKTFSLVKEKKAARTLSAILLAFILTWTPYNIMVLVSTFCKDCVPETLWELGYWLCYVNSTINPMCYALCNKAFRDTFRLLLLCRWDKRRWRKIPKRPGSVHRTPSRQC
# CHRM1 agonist: human M1 muscarinic receptor agonists, primary screen, Fluo-8 calcium fluorescence, CHO-K1 cells, HTS; AID 588814, 2011; 0.33% of 360,000 active; activation, % at 3 µM; CHO-K1 hM1, agonist mode; 0% DMSO, 100% acetylcholine EC100; Muscarinic acetylcholine receptor M1 (Homo sapiens), P11229;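 active = activation above the run's mean compound activation plus 3 SD, cut at about 16% in these data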;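 note: peak over basal fluorescence ratio within a 140 s kinetic read after compound addition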
# M1 ag parental: counter-screen for M1 agonists: effect in parental CHO-K1 cells; Fluo-8 calcium fluorescence; scaled to maximal ATP response, vehicle zero; activation, % at 3 µM; 0.48% of 360,000 active; AID 602248, 2012; in the data active = activation above about 15%;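 note: untransfected CHO-K1 host cells lacking M1 receptor as counterscreen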
# M1 antag: human M1 muscarinic receptor antagonists, primary screen, CHO-K1 cells, Fluo-8 calcium fluorescence, 1536-well; AID 588852, 2011; CHO-K1 hM1, ACh EC80 antagonist; 1.3% of 360,000 active; inhibition, % at 3 µM; Muscarinic acetylcholine receptor M1 (Homo sapiens), P11229;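 active = percent inhibition above its own plate's cutoff, namely the mean of that plate's compound wells plus 3 SD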;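 note: peak over basal fluorescence ratio during 140 s after agonist addition; 0% = ACh EC80 plus DMSO and 100% = DMSO alone without agonist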
# The depositor's hits bear a star; . = no result shown.
SMILES,M1 PAM parental,CHO-K1 Ca antag,M1 PAM,CHRM1 agonist,M1 ag parental,M1 antag
CCCc1nnc(NC(=O)CCC(=O)N2CCN(Cc3ccc(OC)c(F)c3)CC2)s1,-8,-15,-21,-4,3,49*
CCC(C)Sc1cccc(-c2nc3cc(C)ccn3c2NCc2ccccc2)c1 (stereo unspecified),11,-6,-20,-8,0,43*
Oc1ccc(Nc2nnc(-c3ccc(O)cc3)c3ccccc23)cc1,-13,-1,-22,-8,0,36*
CC1CCc2c(sc3ncnc(NS(=O)(=O)c4cccs4)c23)C1 (stereo unspecified),-8,13,-1,-7,-1,1
CC(C)CC(N)c1csc(NC(=O)c2cc(C(C)(C)C)nn2Cc2ccccc2)n1 (stereo unspecified),9,-7,-4,-1,1,5
COc1ccc(S(=O)(=O)N2CCN(C(=O)C3COc4ccccc4O3)CC2)cc1 (stereo unspecified),12,-23,-28,-6,6,89*
O=C(CSc1nc(=O)n(CCCN2CCOCC2)c2c1CCCC2)Nc1ccc(F)cc1,-24,5,-4,-7,0,31*
CCCCN1C2CCCC1CC(NC(=O)C1CCCCC1)C2 (stereo unspecified),21,-12,-19,-4,1,43*
Fc1ccc(-n2nnnc2-c2cnc(-c3cccs3)nc2C(F)(F)F)cc1,15,13,-16,2,5,57*
CC12CCC(C(=O)NNC(=O)c3ccccc3)(OC1=O)C2(C)C (stereo unspecified),-20,18,5,-3,0,-6
CCCCN1C(=N)N([C@@H](CN2CCC[C@H]2CN2C(N)=NC[C@@H]2Cc2ccccc2)C(C)C)C[C@H]1Cc1ccccc1,-20,11,-33,-11,0,59*
CCOC1=C2CN(S(=O)(=O)c3ccc(C)cc3)[C@H](c3cccc4ccccc34)C[C@H]2[C@H]2C(=O)N(c3ccccc3)C(=O)[C@H]2C1,13,-10,6,0,2,-23
CN(C)Cc1cc(C(C)(C)c2ccccc2)ccc1O,7,-3,-27,-5,3,43*
COc1ccc(C(=O)NCC(c2cccs2)N2CCc3ccccc32)c(OC)c1 (stereo unspecified),58*,-32,-4,-2,5,-4
COc1ccccc1-n1c(O)c(C=NCc2ccccn2)c2ccccc2c1=O,13,-2,8,2,18*,-10
FC(F)(F)c1nc(-c2ccncc2)ncc1-c1nnnn1-c1ccccc1,10,-8,2,-1,3,-3
CC1(C)C(=O)Nc2ccccc2N1C(=O)COC(=O)c1ccc(Cl)c(S(=O)(=O)NCc2ccccc2)c1,5,15,-12,1,3,30*
COc1ccc(S(=O)(=O)N2CCN(CC(=O)NC(C)c3cccs3)CC2)cc1 (stereo unspecified),9,10,3,-6,1,-13
CCN(CC)S(=O)(=O)c1cc(NC(=O)c2cc(-c3ccccn3)nc3ccccc23)ccc1C,10,-1,-8,-1,5,30
COc1ccc(Cl)cc1NC(=O)NCC1CCN(Cc2cc(C)ccc2C)CC1,10,-9,5,-5,16*,-4
CCOC(=O)c1sc(NC(=O)Cn2nnc3sc4c(c3c2=O)CCC(C(C)(C)C)C4)nc1C (stereo unspecified),-12,26*,4,-3,-1,-11
CC1CCc2nc3sc4c(c3c(N)c2C1)CCCC4 (stereo unspecified),12,0,-13,-12,0,2
COc1cccc(CC2(CO)CCN(S(=O)(=O)N(C)C)CC2)c1,-12,17,-10,-2,0,3
FC(F)Sc1ccc(NC(=S)NC2CCCCC2)cc1,4,8,-10,-1,12,18
COc1cccc(-c2cnc3c(NC(C)=O)cc(-c4ccc(C(=O)NC5CC5)cc4)cn23)c1,18,-2,-8,-5,4,5
SMILES,M1 PAM parental,CHO-K1 Ca antag,M1 PAM,CHRM1 agonist,M1 ag parental,M1 antag
COCc1cc(C)nc(SCC(=O)Nc2cccc3cccnc23)c1C#N,-15,25*,-3,-1,0,4
CN1CCN(c2ccc3sc(-n4ccc5ccccc54)nc3c2)CC1,-2,9,-4,-3,0,9
CSc1ccc(CN2CCC2(C)C(=O)Nc2ccc3c(c2)OCO3)cc1 (stereo unspecified),26,-17,-5,-3,0,-2
O[C@H]1CN(CC2CCCCC2)[C@@H](c2ccc(Cl)cc2)C[C@@H]1n1cc(C2CC2)nn1,10,-3,-15,-2,0,37*
CCc1nnc(NC(=O)CCC(=O)N2CCN(C3CCCCC3)CC2)s1,10,-16,-4,19*,1,-1
COc1ccc(NC(=O)c2cc(C3CCCCN3C(=O)CCCc3ccccc3)on2)c(C)c1 (stereo unspecified),6,4,-2,-4,4,-1
Nc1cccc2c1C(=O)N(C(=O)c1cccc(S(=O)(=O)N3CCCCCC3)c1)C2=O,-6,28*,5,-1,0,-22
CCOC(=O)c1c(C)oc2ccc(NS(=O)(=O)c3ccc(C(=O)O)cc3)cc12,0,8,-9,-5,-1,14
Cc1ccc(S(=O)(=O)N2CCC(C(=O)NCc3ccccc3CN3CCCC3)CC2)cc1,4,-3,-23,-8,0,35*
C=C1C(=O)[C@]23C[C@H]1CCC2[C@@]1(C)C(C[C@@H]3O)[C@](C)(C(=O)OC)CC[C@@H]1OC(C)=O (stereo partly specified),0,29*,-23,-6,6,52*
CC1(C(=O)Nc2ccc3[nH]ncc3c2)CCN1C(=O)Cc1ccc(-c2ccccc2)cc1 (stereo unspecified),-7,11,-14,7,13,28*
COc1ccc(NC(=O)CSc2nnc3n2CCCCC3)cc1S(=O)(=O)N(C)C,8,-7,-2,-7,0,4
O=C(Nc1ccc(F)c(Cl)c1)C1Cc2c(-c3ccccc3Oc3ccccc3)ccnc2O1 (stereo unspecified),0,-6,-1,-1,0,-4
CCOC(=O)c1ccc(NC(=O)N2CCN(c3cccc(OC)c3)CC2)cc1,2,-3,-7,-1,13,44*
COc1cccc(C(=O)OCC(=O)Nc2ccccc2N2CCOCC2)c1,12,-5,1,-2,2,-2
CC(=O)NC(C)(c1ccccc1)c1nc(-c2cncnc2)cs1 (stereo unspecified),-17,8,12,-1,0,-16
